A selection: hits, their analogues and other compounds. The true share with any hit is near 15%.
SARS PLpro yeast: SARS-CoV PLP inhibition in yeast | S. cerevisiae expressing SARS-CoV PLpro, growth rescue | Potency, µM (series often up to 32.9 µM), inactives show top-dose activity, positive = growth rescue, hits mostly activators | 330,000 compounds, 0.19% hits | AID 485353; calls by dose curve; note: potency is the fitted concentration of half-maximal effect; 0% is about no effect; nearly all actives have a fitted effect of over 55% in size
Pf growth 96h: P. falciparum growth inhibition at 96 hours; P. falciparum luciferase reporter growth, 96 h; Potency, µM (series often up to 28.7 µM), for inactives: at the top dose activity change, negative = inhibition, usual class: inhibitors; 320,000 compounds, 6.9% hits; note: potency is the fitted concentration of half-maximal effect; % is set by controls: 0 for no effect and ±100 for the full control effect
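96 h incubation, 37 C, 5% CO2, of luciferase-reporter P. falciparum-infected RBCs (2% hematocrit, 0.05% parasitemia final) with test compounds; endpoint luminescence.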
Sm TGR block: S. mansoni TGR enzyme inhibition; Q962Y6; purified TGR, DTNB reduction, TNB absorbance 405 nm; 360,000 compounds, 3% hits; Potency, µM (highest dose often 114 µM), inactives show at the top dose activity change, negative = inhibition, actives largely listed as inhibitors; note: potency is the fitted concentration of half-maximal effect; % is set by controls: 0 for no effect and ±100 for the full control effect; nearly all actives have a fitted effect of over 60% in size
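TGR 20 nM + NADPH 100 uM (dispensed conc.), cpd preinc 15 min RT; start with NADPH (500 uM addition) then DTNB (15 mM addition). Kinetic TNB absorbance, 405 nm filter. Four-parameter Hill fit across titration.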
HCMV inh: inhibitors of human cytomegalovirus; HFF cells, HCMV-luciferase reporter, 72 h; active compounds read low; activity change, negative = inhibition, % at 57.5 µM; 410,000 compounds, 4.5% hits; AID 1259415; in the data active = activity change below about -60%; inconclusive = no clear call, values can overlap the other calls; inactive = above about -39%; note: % is set by controls: 0 for no effect and ±100 for the full control effect
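Human foreskin fibroblasts infected with luciferase-reporter HCMV at MOI 1 PFU/cell, compounds at two doses. Luciferase measured 72 h post infection; normalized to buffer-only basal and Salinomycin (10uM) controls.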
HCV inhibitor: HCV inhibition | 340,000 compounds, 3.4% hits | AID 651820 | Potency, µM (titrated, usually from 41.8 µM), without a hit: at the top dose activity change, negative = inhibition, actives largely listed as inhibitors | Huh7.5.1 HCVcc-Cre infection, luciferase reporter, 44 h; note: potency is the fitted concentration of half-maximal effect; % is set by controls: 0 for no effect and ±100 for the full control effect
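A cell-based infection assay in which seeded cells (1,000 per well) receive test compound after 4 h, are inoculated with HCVcc-Cre at approximately 0.5 moi, and are incubated 44 h before luminescence detection.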
Pf growth 48h: P. falciparum growth inhibition at 48 hours (one generation) | P. falciparum luciferase growth in erythrocytes, 48 h | AID 504832 | Potency, µM (highest dose often 28.7 µM), without a hit: top-dose activity change, negative = inhibition, hits mostly inhibitors | 310,000 compounds, 5.9% hits; note: potency is the fitted concentration of half-maximal effect; % is set by controls: 0 for no effect and ±100 for the full control effect
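Luminescence readout; reporter = integrated firefly luciferase in P. falciparum. RBC culture at 2% hematocrit, 0.1% parasitemia final, 37 C/5% CO2; decreased signal taken as growth inhibition.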
* hit, by the source's call; ? = inconclusive; . = no result shown. Unless noted, calls come from the whole dose curve; as a rule, active = well fitted curve in the direction sought with a large enough effect; inconclusive = small, poorly fitted or top-dose-only effect, or another doubt; inactive = no such curve, though single readings can be large; an effect the other way counts as inactive or inconclusive.

SMILES	SARS PLpro yeast	Pf growth 96h	Sm TGR block	HCMV inh	HCV inhibitor	Pf growth 48h
O=C(Nc1ccc(Nc2ccccc2)cc1)N1CCOCC1	-3%	.	-8%	-63*	-4%	2%
O=[N+]([O-])c1ccn(-c2nc(-c3cccs3)cc(C(F)(F)F)n2)n1	-11%	?	-17%	?	?	-22%
COc1ccc(Cl)cc1NS(=O)(=O)c1cccc(C(=O)NC2CC2)c1	1%	.	.	-2	-4%	.
CCCCSc1nnc(-c2ccc(OC)cc2)n1C	-17%	13µM*	-1%	-19	-4%	-3%
Cc1ccc(NC(=O)c2sc3nc4c(cc3c2N)CN(Cc2ccccc2)CC4)cc1	.	.	2%	-63*	.	.
O=C(CN(c1ccccc1F)S(=O)(=O)c1ccccc1)Nc1ccc2c(c1)OCCO2	3%	4.1µM*	-4%	?	?	14%
Cc1c(OCC(=O)N2CCC(C(=O)O)CC2)ccc2c3c(c(=O)oc12)CCC3	4%	61%	9%	10	0.32µM*	40%
COc1ccc(NC(=O)c2cc(-c3ccccn3)nc3ccccc23)c(OC)c1	-4%	.	.	4	?	.
CC(=O)Oc1ccccc1Cn1c(C)c(C(=O)NCCC#N)sc1=O	.	.	.	5	.	.
COC(=O)C1=C(c2cccc(OCc3ccccc3)c2)C[C@@H]2CC[C@H]1N2C	.	.	.	-19	.	.
CC(=O)Nc1ccc(NC(=O)CC(c2ccccc2)c2ccccc2)cc1	.	134%	-7%	9	6%	12µM*
CCOc1cc2c(cc1OCC)-n1cccc1C(c1ccc(F)cc1)NC2 (stereo not given)	0%	20%	-6%	-16	-18%	?
Cc1cc(N2CCN(C)CC2)nc2ccc(NC(=O)c3ccc(Br)o3)cc12	0%	43%	0%	29	?	1.7µM*
Cc1ccc(Cl)cc1N1CCN(C(=O)c2cc(S(=O)(=O)N3CCCC3)c[nH]2)CC1	.	.	6%	16	.	.
COc1ccc(Oc2cc(NC(=O)c3nn(C)cc3[N+](=O)[O-])cc([N+](=O)[O-])c2)cc1	-1%	-10%	-23%	-110*	?	.
COCc1nnc(NC(=O)c2ccc(S(=O)(=O)N3CCCc4ccccc43)cc2)o1	17%	?	-14%	-78*	13µM*	?
COc1ccc(N(C(=O)c2ccccc2C)S(=O)(=O)c2cccs2)cc1	-5%	8.3µM*	2%	-77*	?	?
COc1cc(C(C)=O)ccc1OC(=O)N1CCOCC1	.	.	.	9	.	.
O=C(Cc1ccccc1)Nc1cccc(-c2cn3cccnc3n2)c1	.	.	4%	27	.	.
CCCCn1c(SCc2ccccc2C#N)nc2c(sc3ccccc32)c1=O	.	.	-3%	-9	.	.
COc1ccc(-c2cn3cccnc3n2)cc1NC(=O)C1CC1	-3%	9.3µM*	5%	59	?	25%
Cc1cccc(N2CCN(C(=O)CN3C(=O)COc4ccc(S(=O)(=O)N5CCC(C)CC5)cc43)CC2C)c1 (stereo not given)	.	.	-2%	18	.	.
C/C(=N/NC(N)=S)c1ccccc1[N+](=O)[O-]	1%	-21%	1%	25	-10%	36%
CN1CCN(C(=O)c2cc(COc3c(F)cccc3F)on2)CC1c1ccccc1 (stereo not given)	0%	4.1µM*	4µM*	24	-22%	-1%
COc1cccc(N2CCN(Cc3nc4scc(-c5ccccc5)c4c(=O)[nH]3)CC2)c1	9%	?	-1%	-61*	13µM*	-10%
SMILES	SARS PLpro yeast	Pf growth 96h	Sm TGR block	HCMV inh	HCV inhibitor	Pf growth 48h
CCOC(=O)C(C)Sc1cc(CS(=O)(=O)c2ccccc2)nc(-c2ccccc2)n1 (stereo not given)	-7%	10µM*	-13%	29	?	23%
CC(=O)c1ccc(NC(=O)CCOc2cc(C)ccc2C)cc1	-4%	50%	0%	20	-15%	29%
CCOC(=O)C1CCN(C(=O)COC(=O)c2ccc([N+](=O)[O-])o2)CC1	0%	12µM*	?	?	4%	?
CCOc1ccc(CN2CCN(Cc3cc4c(cc3Cl)OCO4)CC2CCO)cc1 (stereo not given)	0%	?	?	-16	-12%	?
Cc1sc(NC(=O)CN2C(=O)NC3(CCCC3)C2=O)nc1-c1ccc(F)cc1	-1%	0%	5%	-20	?	-10%
CCOC(=O)c1ccc(NC(=O)CCc2nnc3ccc(N4CCCC4)nn23)cc1	12%	3%	0%	-9	-9%	-19%
CCCCN1C(=O)C(=O)N(CC(=O)c2cc(C)n(-c3cc(C)on3)c2C)C1=O	1%	?	2%	-17	20%	10µM*
O=C(C1=C(O)C(=O)N(Cc2ccco2)C1c1cccc(O)c1)c1ccco1 (stereo not given)	-1%	-9%	?	-12	24%	26%
Cc1ccc(-n2nnnc2Sc2nc([N+](=O)[O-])nn2C)cc1	24%	20%	-21%	-9	1%	4.1µM*
COc1cc(C=C2C(=O)c3ccccc3C2=O)ccc1O	-1%	5%	-5%	-8	?	33%
CCOC(=O)c1sc(N2C(=O)C(O)=C(C(=O)c3ccc(C)o3)C2c2cccc([N+](=O)[O-])c2)nc1C (stereo not given)	2%	15µM*	?	-23	?	31%
C=CCC[C@H](Cc1ccc(F)cc1)C(=O)O[C@H](CNC(=O)[C@@H](CC=C)CC(=O)N(CCO)Cc1ccccc1)c1ccccc1	8%	.	.	4	?	.
CC(C)C[C@H]1CNC(=O)C(=O)N1CC1CCN(CC2CCC(C)CC2)CC1 (stereo not given in full)	.	.	.	-3	.	.
Cc1sc2nc(C3CC3)nc(NCCNS(C)(=O)=O)c2c1C	-5%	0%	-1%	-8	?	?
Cc1c2c(n3c(nc4ccccc43)c1C#N)N(CCCN(C)C)CC2	0%	1%	-9%	-33	?	-16%
CC(C)c1ccccc1-n1c(SCc2cc(=O)oc3ccc4ccccc4c23)nnc1-c1cccnc1	-7%	8.3µM*	6%	-33	?	13µM*
CC(C)Cc1nnc(NC(=O)CN2C(=O)NC3(CC(C)CC(C)(C)C3)C2=O)s1 (stereo not given)	1%	17µM*	1%	0	4%	?
C=CCc1cc(Cl)ccc1OCCCNC(C)C	-15%	23%	-18%	-26	?	?
Oc1cccc(/C=N/N=C/c2cccc(O)c2O)c1O	-15%	?	-32%	-11	-7%	13µM*
CSc1ccccc1NC(=O)CN1CCN(S(=O)(=O)c2ccccc2[N+](=O)[O-])CC1	3%	9.3µM*	-21%	-13	?	9.3µM*
COc1ccc(C(=O)Cn2c(C)nc([N+](=O)[O-])c2Br)cc1	-1%	3%	2.5µM*	13	?	-22%
Cc1cccc(NC(=O)c2ccc3c(=O)n4c(nc3c2)CCCCC4)n1	-8%	58%	5%	72	14µM*	7%
COc1ccc(C(=O)NCC(=O)N=Nc2c(O)n(C)c3ccccc23)cc1OC	1%	-6%	8%	-61*	-20%	-10%
